# Most compounds without a hit are left out; they make up all but 3.8% or so of the library.
# Cardio protect = myocardial damage modulation in H9c2 cells; hit rate 0.63% among 360,000; protection from H2O2 cell death, % at 20 µM; H9c2 cardiomyocytes, H2O2 injury protection, ATPLite, 2 h; AID 588492;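 active = compounds giving at least 50% protection of heart cells from peroxide-induced death in the single-dose screen, raw or plate-pattern-corrected value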;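 also: 0% = DMSO wells with peroxide and 100% = DMSO wells without peroxide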
# SUMO Mot1 rescue = SUMOylation pathway inhibition by Mot1-301 growth rescue; growth rescue, % at 18.8 µM; hit rate 1% among 320,000; S. cerevisiae Mot1-301 growth rescue, ATP luminescence, 38.5C; percent above DMSO median, 100 means doubled;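 active = every valid replicate shows activation above 250% relative to neutral control wells; inactive = the rest, any valid replicate at or below 250%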;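 also: OY570 slx delta 5 strain wells were the positive control but not used for scaling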
# FAS-TE inh = FAS thioesterase (human) inhibition; P49327; recombinant FAS-TE, OMFH fluorogenic substrate, fluorescence endpoint; inhibition, % at 15 µM; hit rate 0.67% among 360,000; AID 602261;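 active = compounds whose normalised, plate-corrected inhibition of enzyme fluorescence in the single-dose primary screen is 50% or more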;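 also: 0% = DMSO with enzyme and 100% = substrate without enzyme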
# Yeast superoxide = yeast age-related superoxide inhibition as caloric restriction mimetic | S. cerevisiae aged cells, superoxide DHE fluorescence; hits give low values | superoxide response (% of plate mean), % at 10 µM | hit rate 0.18% among 330,000 | AID 2690;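 active = superoxide response under a set limit, about three screen SD below normal, cut at about 65% in these data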;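 also: yeast aged for seven days with compound at 30 °C before DHE staining; 100% = average MFI of all compound-treated wells on the plate with controls excluded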
# aDG glyco act = alpha-DG glycosylation activation. Pro5-aDG cells, alpha-DG glycosylation AlphaScreen (IIH6); 0% Pro5, 100% B10-LARGE cell signal. hit rate 0.22% among 360,000. AID 624168. activation, % at 10 µM;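 active = activation of at least 8% versus controls, or a plate z-score of at least 8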;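 also: Pro5 are CHO cells carrying HIG-tagged alpha-DG that lacks glycosylation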
# MPTP block = permeability transition pore inhibition | AID 602449 | hit rate 1.4% among 360,000 | isolated mouse mitochondria, Ca2+ swelling absorbance, 30 min | inhibition, % at 10 µM;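 active = inhibition of 50% or more, scaled per plate between neutral and stimulator controls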;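 also: 0% = DMSO wells given calcium and 100% = 1 mM EGTA wells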
# Mot1 SUMO dose = inhibits SUMO pathway, affecting Mot1-301 yeast growth. shares compounds with SUMO Mot1 rescue. S. cerevisiae Mot1-301 galactose growth, ATP luminescence, 24 h; -100 = growth of slx-deleted rescue strain. growth activity, percent, % at 42 µM. 2,300 tested, under 10 active. AID 493004;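 active = Signal drops as the depositor expects, and the fitted half-maximal dose is no more than ten times the top valid tested dose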;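 also: more negative values mean stronger growth rescue toward the control strain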
# * = called active by the depositor; x = not tested or not shown; + = active, no number; ! = a repeat was not active; [ ] = another dose, or the depositor's remark.
SMILES,Cardio protect,SUMO Mot1 rescue,FAS-TE inh,Yeast superoxide,aDG glyco act,MPTP block,Mot1 SUMO dose
COc1ccc(CC(=O)NCCN2CCOCC2)cc1,1,395*,-2,104,0,0,0
Cc1ccc(C)c(N(CC(=O)NCCc2ccccc2)C(=O)CCC(=O)Nc2ccccn2)c1,4,3,4,100,0,0,x
Cc1cccc(C)c1-n1nnnc1C(c1cc2ccccc2o1)N1CCN(C/C=C/c2ccccc2)CC1 (stereo not given),0,x,22,x,-1,5,x
CCS(=O)(=O)N1CCCC(C(=O)NCc2cccnc2)C1 (stereo not given),6,362*,-4,107,0,-2,0
CCNC(=O)CCn1nc(-c2ccc(C)cc2)c2ccccc2c1=O,-4,4,2,93,0,0,x
Cc1nc(N)nc(N)c1-c1ccc(Cl)c(Cl)c1,-6,x,-2,x,0,-3,x
Cc1ccc(C(=O)NCCCNC(=O)c2ccc(C)nc2)cc1,-1,424*,-4,102,0,-3,0
Cc1ccc(N(CC(=O)NCc2ccccn2)S(=O)(=O)c2ccccc2)cc1C,-3,-10,-2,99,0,0,x
O=C(CCC(=O)Nc1ccc(Br)cc1)N/N=C/c1ccccc1O,42,27,11,95,0,2,x
COc1ccc(Cl)cc1NC(=O)CN(C)C1CCS(=O)(=O)C1 (stereo not given),1,x,-7,102,0,0,x
COc1cccc(S(=O)(=O)NCc2ccc(C(=O)Nc3ccc(Cl)c(Cl)c3)cc2)c1,-21,13,13,105,2,2,x
CCNC(=S)N/N=C/c1cccc(OCc2c(F)cccc2Cl)c1,-12,-3,19,105,1,2,x
O=C1c2cc(O)cc(O)c2C(=O)c2c1cc(O)c([C@@H](CO)CCO)c2O,-1,40,3,187,0,5,x
CSc1ccc(CCNC(=O)C2CCCN(S(=O)(=O)N3CCOCC3)C2)cc1 (stereo not given),11,564*,-3,116,0,-2,0
CCC(=O)N1CCCC(C(=O)Nc2nc3ccccc3[nH]2)CC1 (stereo not given),3,x,-10,x,0,0,x
CN1CCN(S(=O)(=O)c2ccc(SCCOc3ccccc3)nc2)CC1,-1,14,11,82,0,-1,x
Cc1cccc(NC(=O)C(C)C(=O)c2ccccc2)c1 (stereo not given),4,-15,0,100,0,0,x
CN(CC(=O)NCC(=O)Nc1ccc(F)c(F)c1F)C1CCS(=O)(=O)C1 (stereo not given),-3,17,-8,111,0,1,x
COC(=O)c1sccc1S(=O)(=O)NCc1ccc(S(N)(=O)=O)cc1,1,8,-4,107,0,-1,x
COc1cc(C(=O)/C=C/c2cccnc2)c([N+](=O)[O-])cc1OC,2,10,-6,98,0,0,x
O=C(Nc1ccc(Oc2ncnc3cc(Cl)ccc23)nc1)c1ccc(F)cc1,x,18,x,101,x,x,x
CCOC1=C2[C@@H](CN(S(=O)(=O)c3ccc(C)cc3)[C@H]2c2ccccc2Cl)[C@H]2C(=O)NC(=O)[C@H]2C1,5,x,3,x,0,0,x
O=C(NCc1cccnc1)c1cc(C2CCCN(C(=O)c3ccccn3)C2)on1 (stereo not given),-3,x,-9,x,0,0,x
CCC(NC(=O)c1ccccc1NC(=O)c1ccco1)C(=O)NC1CCCCC1 (stereo not given),9,381*,2,95,0,0,0
COc1ccc(CC(N)c2csc(Nc3cc(NCc4ccco4)ncn3)n2)cc1 (stereo not given),6,x,-11,x,1,0,x
SMILES,Cardio protect,SUMO Mot1 rescue,FAS-TE inh,Yeast superoxide,aDG glyco act,MPTP block,Mot1 SUMO dose
COc1ccc2c(C)c(Cl)c(=O)oc2c1,-8,17,3,88,0,-1,x
O=C1c2ccccc2C(=O)N1CCCCSc1nc2ccccc2c(=O)n1CCCN1CCOCC1,59*,+,7,103,0,-2,0
CC1(C)CC(=O)c2cnc(NC(=O)CSc3nc4ccccc4o3)nc2C1,2,851*,-1,111,0,-1,1
CC(C)c1nc2n[nH]c(N)c2c2c1CCC2,0,408*,-6,110,0,4,0
COc1cccc(-c2ocnc2C(=O)Nc2ccc3c(c2)CCC3)c1,0,430*,12,103,0,2,0
C/C(=N\OCc1ccc(C#N)cc1)c1ccccc1,-4,346,4,100,0,1,x
CN1C(=O)c2ccc(NC(=S)NC(=O)C(C)(C)C)cc2C1=O,0,439*,-5,101,0,0,0
N/C(=N\N=C\c1ccc(O)cc1)c1nonc1N,-6,488*,3,100,0,0,-1
Cc1sc2ncnc(Nc3ccccc3)c2c1C,-5,371*,8,85,0,-1,0
CCn1c(SCC(=O)Nc2ccc(OCc3ccccc3)cc2)nnc1-c1ccco1,-18,837*,12,102,0,0,1
COc1cccc(/C=C2\NC(=O)NC2=O)c1O,-12,-6,-7,113,0,0,x
NC(=O)CC(NC(=S)NCc1ccccc1)C(=O)O (stereo not given),4,583*,-10,93,0,-1,0
Cc1ccc(N2C(=O)CC(Sc3nccc(C)n3)C2=O)cc1 (stereo not given),5,-1,-1,98,0,-1,x
CC(=O)Nc1cc2nn(-c3ccccc3)nc2cc1Cl,-15,553*,-4,124,0,0,0
CCC(c1nnnn1C1CCCC1)N1CCN(c2cccc(OC)c2)CC1 (stereo not given),-2,747*,0,112,0,1,0[21 µM]
C=CCNC(=O)NC(=O)COC(=O)CCCSc1nc2ccccc2[nH]1,12,612*,-8,99,0,3,0
OC[C@@H]1CN(Cc2ccncc2)C[C@H](n2cnc3c(NC4CCCC4)ncnc32)O1,1,x,-7,x,0,0,x
c1ccc2nc3c(nc2c1)OCC1CCCCN31 (stereo not given),-2,360*,-3,99,0,0,0
Cc1cc(C)c(C)c(OCCN2CCOCC2)c1,0,-1,-2,104,0,-1,x
O=C(N/N=C/c1ccccn1)NC12CC3CC(CC(C3)C1)C2,4,612*,6,106,0,-1,1
